High-throughput results as filed in PubChem.
Many of the other results were omitted from the sample, so hits are more common in it than they were.
Algae TAG accum: increases triacylglycerol in Chlamydomonas reinhardtii | Chlamydomonas reinhardtii TAG, Nile Red fluorescence, 72 h | 0.84% of 44,000 active | calls only at 10 µM (by protocol); call rule not given here;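 note: hits raise Nile Red signal meaning more stored TAG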
Starred values were filed as active, the others as inactive; i = inactive; + = active, no number.

SMILES | Algae TAG accum
CC(C)(Oc1ccc(Cl)cc1)C(=O)N1CCN(c2cccc(Cl)c2)CC1 | i
COCC(C)NC1C2CC3CC(C2)CC1C3 (configuration not stated) | i
N#CC(=CC=Cc1ccccc1)c1nc(-c2cccc([N+](=O)[O-])c2)cs1 | i
CC(C)c1ccc(NC(=O)C2CCN(C(=O)c3ccccc3)CC2)cc1 | i
C(=C\c1ccccc1)/CN1CCN(C2CCc3ccccc3C2)CC1 (configuration not stated) | +
c1ccc(OCCCN2CCOCC2)cc1 | i
O=[N+]([O-])c1cccc(CN2CCCCCC2)c1 | i
CC(=O)C1=C(C)NC(SCC(=O)c2ccc([N+](=O)[O-])cc2)=C(C#N)C1c1ccco1 (configuration not stated) | i
CC(=O)c1cc(F)c(N2CCN(C(=O)c3ccc(F)cc3)CC2)cc1C | i
O=C(O)C1C2C=CC(O2)C1C(=O)Nc1ccccc1F (configuration not stated) | +
Cc1ccc(S(=O)(=O)N2CCC(N3CCCCC3)CC2)cc1 | i
CC(C)(C)c1ccc(OCCCCN2CCOCC2)cc1 | +
COc1ccc(C(=O)Nc2sc3c(c2C#N)CC(C)(C)SC3)cc1[N+](=O)[O-] | i
CCOc1ccc(C(=O)NCCCN(C)C)cc1 | i
CC(C)c1ccc(CN(C)C2CCN(C)CC2)cc1 | i
COc1ccc(CNCc2ccc(C)cc2C)c(OC)c1 | i
COc1cc(C(=O)Nc2ccc([N+](=O)[O-])cc2C)c(Br)c(OC)c1OC | i
C=CCc1cc(C)ccc1OCCn1cnc2ccccc2c1=O | i
COc1ccc(OC)c(CNc2sc3c(c2C(=O)Nc2ccccc2OC)CCC3)c1 | i
COc1cc([N+](=O)[O-])ccc1NC(=O)c1ccccc1F | i
Cc1cc(NC(=O)c2cc(Cl)ccc2Cl)ccc1NC(=O)c1ccccc1 | i
CCN(CC)c1ccc(CN2CCSCC2)cc1 | i
Cc1ccc(OCCN2CCOCC2)c(Br)c1 | i
CCc1ccc(CNC(=O)C(=O)Nc2ccccc2F)cc1 | i
OC(COc1ccc(Cl)cc1Cl)CN1CCN(Cc2ccccc2)CC1 (configuration not stated) | +
SMILES | Algae TAG accum
CN(C)CCN(Cc1ccccc1)C(=O)C1CCN(CC2CCCCC2)CC1 | i
O=C(Nc1ccccc1F)c1cccc(F)c1 | i
COc1cc(CN2CCN(C3CCN(Cc4ccccc4)CC3)CC2)cc(OC)c1O | i
COc1ccc(CNc2ccccc2SC)cc1 | i
CC1CN(CC(O)COc2ccc(C(C)(C)C)cc2)CC(C)O1 (configuration not stated) | +
COc1ccccc1N1CCN(C2CCN(Cc3cccc(C)c3)CC2)CC1 | +
OC(COCCC12CC3CC(CC(C3)C1)C2)CN1CCOCC1 (configuration not stated) | i
Cc1ccc(S(=O)(=O)NCCCN2CCOCC2)cc1 | i
Cc1cc(Br)ccc1OCCN1CCOCC1 | i
O=C(C1=C(O)C(=O)N(CCN2CCOCC2)C1c1cccnc1)c1cccs1 (configuration not stated) | i
CCN(CC(O)COc1ccc(Br)cc1)C1CCCCC1 (configuration not stated) | +
CCOc1cc(C=O)cc(I)c1OCc1ccccc1 | i
CC(NC(=O)c1ccccc1[N+](=O)[O-])C1CC2CCC1C2 (configuration not stated) | i
O=[N+]([O-])c1ccccc1S(=O)(=O)N1CCN(CC2CC3C=CC2C3)CC1 (configuration not stated) | i
CCN1C(=O)c2ccc(C(=O)Nc3ccc(C)cc3[N+](=O)[O-])cc2C1=O | i
C=CCc1ccccc1OCC(O)CN(C)C1CCCCC1 (configuration not stated) | +
Cc1ccc(OCCCCN2CCOCC2)c(Br)c1 | i
COc1cc(C(=O)Nc2ccc(S(=O)(=O)NC(C)=O)cc2)cc(OC)c1OC | i
COc1cc(C(=O)Nc2ccc(S(=O)(=O)Nc3ncccn3)cc2)cc(OC)c1OC | +
Cc1cc(NCc2ccccc2)nc(N2CCOCC2)n1 | +
Cc1ccc(OCCCN2CCCC2)c([N+](=O)[O-])c1 | i
Cc1cc(C)n(CC(O)COc2ccc(C(C)C)c(C)c2)n1 (configuration not stated) | i
CCc1ccc(OCC(=O)Nc2cc(C)ccc2OC)cc1 | i
COc1cc(C(=O)Nc2cc3nn(-c4ccc(C)cc4)nc3cc2Cl)cc(OC)c1OC | i
Cc1cccc(C(C)C)c1NC(=O)c1ccc(F)cc1 | i
SMILES | Algae TAG accum
NC(=O)C1CCN(Cc2ccc(Br)cc2)CC1 | i
COc1ccc(CN2CCC(C(=O)N3CCN(c4cccc(C)c4C)CC3)CC2)cc1 | i
O=c1[nH]c(/C=C/c2cccc(Br)c2)c([N+](=O)[O-])c(=O)[nH]1 | i
COc1ccc(-c2ccc(-c3nnc(-c4ccccc4C)o3)cc2)cc1 | i
CCc1ccc(CN2CCCC(CO)C2)cc1 (configuration not stated) | i
O=C(O)c1ccc2c(=O)c(C(=O)O)c[nH]c2c1 | i
CC(C)NC(=O)c1ccccc1NC(=O)c1ccc(Cl)cc1 | +
CC1(C)C(C(N)=O)C(N)=NC(=O)C1c1nc(-c2ccc(Cl)cc2)cs1 (configuration not stated) | i
COc1ccccc1CN1CCN(Cc2ccc3c(c2)OCO3)CC1 | i
Cc1sc(NC(=O)Nc2ccc(Cl)c(Cl)c2)c(C(N)=O)c1C | i
CN(CCC#N)C12CC3CC(CC(C3)C1)C2 | +
Cc1cc(Br)ccc1OCCOCCN1CCOCC1 | +
CCOc1ccccc1C(=O)NCCNC(=O)c1ccccc1OCC | i
O=C(Nc1ccc([N+](=O)[O-])cc1)c1c(F)c(F)c(F)c(F)c1F | +
C=CCNCCOc1ccc(Br)cc1Cl | i
CN1CCC(N(C)Cc2cccs2)CC1 | i
CN(C)CCNC(=O)Cc1cccs1 | i
COc1cc(C)c(S(=O)(=O)NCCN2CCOCC2)cc1C | i
